In one experiment the target is Papain (Carica papaya) (UniProt P00784). The experiment is described as follows: Primary qHTS assay for inhibitors of the protease papain (AID 1645873).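 Further: papain turnover of Z-FR-AMC read as the AMC fluorescence gain over 10 min.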 Further: potency means the concentration at half of the fitted maximal effect. On activity change, negative = inhibition: on the % scale 0 is the no-effect control and ±100 the full control effect. To be noted: papain Z-FR-AMC cleavage, AMC fluorescence; series mostly up to 49.8 µM. (In general: Quantitative high-throughput screening tests each substance at several concentrations.)
Chain of Papain (Carica papaya) (P00784 whole entry, looked up, the tested form may be a part): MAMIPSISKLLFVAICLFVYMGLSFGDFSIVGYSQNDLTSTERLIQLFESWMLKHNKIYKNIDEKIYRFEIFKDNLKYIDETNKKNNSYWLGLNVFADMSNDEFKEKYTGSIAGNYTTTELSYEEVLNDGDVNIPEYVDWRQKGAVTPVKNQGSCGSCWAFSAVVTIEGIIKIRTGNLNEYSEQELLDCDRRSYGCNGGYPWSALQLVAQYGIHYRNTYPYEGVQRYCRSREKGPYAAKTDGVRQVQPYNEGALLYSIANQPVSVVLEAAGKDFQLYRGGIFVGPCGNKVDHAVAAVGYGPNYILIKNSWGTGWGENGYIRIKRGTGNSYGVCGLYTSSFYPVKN
Experiment [1] is described as follows: Primary qHTS for inhibitors of nuclear receptor binding SET domain protein 2 (NSD2) in an isogenic RCH-ACV NSD2 p.E1099K mutant (9B) (AID 1645876). Further: nearly all actives have a fitted effect of over 70% in size. Further: potency means the concentration at half of the fitted maximal effect. The settings on record: RCH-ACV NSD2 E1099K (9B) viability, CellTiter-Glo, 72 h; series mostly up to 44.9 µM.
Experiment [2] can be described thus: Primary qHTS for inhibitors of nuclear receptor binding SET domain protein 2 (NSD2) in an RCH-ACV wild type WT cells (2C) (AID 1645877). Further: nearly all actives have a fitted effect of over 70% in size. Further: potency means the concentration at half of the fitted maximal effect. To be noted: RCH-ACV (leukaemia line) NSD2 WT (2C) viability, CellTiter-Glo, 72 h; series mostly up to 44.9 µM.
Experiment [3] addresses N-terminal Xaa-Pro-Lys N-methyltransferase 1 (Homo sapiens) (UniProt Q9BV86). The experiment is described as follows: Confirmatory qHTS for Inhibitors of N-terminal methyltransferase 1 (NTMT1): MTaseGlo Assay (AID 1645874).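 Further: luminescence from SAH made as NTMT1 methylates SPKRIA peptide using SAM; 0% = DMSO control and -100% = no-enzyme control; nearly all actives have a fitted effect of over 65% in size.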 To be noted: NTMT1 enzyme, MTase-Glo SAH luminescence; series mostly up to 100 µM. A digest of the protocol:
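Inhibition was derived from luminescence after SAH-to-ATP conversion, scaled between no-enzyme and DMSO wells, then fitted by 4-parameter Hill. Conditions: 125 nM NTMT1, 100 uM SAM, 1 uM SPKRIA, 30 min RT.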

For experiment [4], the target named is Catechol O-methyltransferase (Homo sapiens) (UniProt P21964). The experiment is described as follows: Confirmatory Screen for Target Class Profiling of Small Molecule Inhibitors of Methyltransferases (AID 1745852; calls by dose curve; further: potency means the concentration at half of the fitted maximal effect). The settings on record: MTase-Glo luminescence, SAH detection, recombinant enzyme; measured here: COMT max response; stronger effect = lower value.
Chain of Catechol O-methyltransferase (Homo sapiens) (P21964 whole entry, looked up): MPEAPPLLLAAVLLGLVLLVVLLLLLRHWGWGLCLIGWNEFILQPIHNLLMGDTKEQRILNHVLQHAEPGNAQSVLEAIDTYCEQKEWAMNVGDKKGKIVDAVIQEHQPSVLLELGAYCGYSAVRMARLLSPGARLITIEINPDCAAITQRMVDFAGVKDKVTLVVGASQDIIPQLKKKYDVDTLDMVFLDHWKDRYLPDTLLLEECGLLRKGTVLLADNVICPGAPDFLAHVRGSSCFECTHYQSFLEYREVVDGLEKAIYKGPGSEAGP
The target in experiment [5] is Guanidinoacetate N-methyltransferase (Homo sapiens) (UniProt Q14353). The experiment is described as above. To be noted: MTase-Glo luminescence, SAH detection, recombinant enzyme; activity change, negative = inhibition: at 57.3 µM (top of the series).
Experiment [6] concerns the target Nicotinamide N-methyltransferase (Homo sapiens) (UniProt P40261). The description is as above. The settings on record: MTase-Glo luminescence, SAH detection, recombinant enzyme; measured here: NNMT max response; stronger effect = lower value.
Experiment [7] concerns the target Phenylethanolamine N-methyltransferase (Homo sapiens) (UniProt P11086). The description is as above. To be noted: MTase-Glo luminescence, SAH detection, recombinant enzyme; measured here: PNMT max response; stronger effect = lower value.
Experiment [8] can be described thus: NCATS anti-infectives library activity on HEK293 viability as a counter-qHTS vs the C. elegans viability qHTS (AID 1745854). Further: potency means the concentration at half of the fitted maximal effect. To be noted: HEK293 viability counter-screen; series mostly up to 41.8 µM. Put shortly: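 CellTiter-Glo luminescence, read on a CCD imager, scored viability of HEK293 cells after 24 hr compound exposure at 37C. Library tested in several concentrations, 1:5 steps, up to 41.7 uM; digitonin served as control.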

Experiment [9] is described as follows: NCATS anti-infectives library activity on the primary C. elegans qHTS viability assay (AID 1745855; calls by dose curve; further: potency means the concentration at half of the fitted maximal effect). The settings on record: C. elegans worm area imaging, day 7; series mostly up to 41.8 µM. A digest of the protocol:
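Titration-based screen in worms: eggs hatched overnight in M9, L1 larvae fed TOP10 capsules in S medium with compound, incubated 21 °C for 7 days; fluorescent objects gated by size and intensity at days 0, 3 and 7.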

Molecules are shown by their SMILES. Where “and” joins values, the source holds several entries; their conditions need not be identical. Equal entries are not always repeated. Records with an inconclusive call do not appear. Calls of active or inactive are those of the source. Unless noted, the call rests on the fitted dose curve; in most records, active means well fitted curve in the direction sought with a large enough effect; inconclusive means small, poorly fitted or top-dose-only effect, or another doubt; inactive means no such curve, though single readings can be large; an effect the other way counts as inactive or inconclusive.

Potency, outcome and activity data for 36 compounds are collected here from PubChem BioAssay (NCATS).

Chain of N-terminal Xaa-Pro-Lys N-methyltransferase 1 (Homo sapiens) (Q9BV86 whole entry, looked up): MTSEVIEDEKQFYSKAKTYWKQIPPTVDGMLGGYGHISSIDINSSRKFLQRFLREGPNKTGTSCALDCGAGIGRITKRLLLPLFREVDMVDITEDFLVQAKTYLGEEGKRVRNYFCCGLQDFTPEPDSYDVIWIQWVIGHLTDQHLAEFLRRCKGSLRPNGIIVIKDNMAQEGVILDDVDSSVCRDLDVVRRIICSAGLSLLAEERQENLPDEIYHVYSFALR
Chain of Phenylethanolamine N-methyltransferase (Homo sapiens) (P11086 whole entry, looked up): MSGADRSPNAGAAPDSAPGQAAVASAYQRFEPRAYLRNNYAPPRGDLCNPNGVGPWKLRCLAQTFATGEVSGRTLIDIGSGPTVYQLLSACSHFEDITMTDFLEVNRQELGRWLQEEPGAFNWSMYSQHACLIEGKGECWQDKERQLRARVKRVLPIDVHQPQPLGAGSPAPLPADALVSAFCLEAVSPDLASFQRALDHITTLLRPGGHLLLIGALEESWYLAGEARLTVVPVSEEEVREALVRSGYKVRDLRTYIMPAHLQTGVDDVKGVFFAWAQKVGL
Chain of Nicotinamide N-methyltransferase (Homo sapiens) (P40261 whole entry, looked up): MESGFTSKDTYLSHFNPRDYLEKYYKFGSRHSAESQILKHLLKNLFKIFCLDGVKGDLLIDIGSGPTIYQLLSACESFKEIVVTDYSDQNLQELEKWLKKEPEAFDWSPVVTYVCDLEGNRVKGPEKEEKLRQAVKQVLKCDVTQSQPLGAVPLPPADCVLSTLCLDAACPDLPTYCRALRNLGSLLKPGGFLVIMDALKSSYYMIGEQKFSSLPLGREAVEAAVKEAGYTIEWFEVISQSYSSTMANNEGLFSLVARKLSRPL

Regarding `Cn1c(=O)c2[nH]cnc2n(C)c1=O`, the Potency entry (with Papain (Carica papaya); in experiment [1]; in experiment [2]) was “inactive” in each case.
Regarding `CN(C)CCC=C1c2ccccc2C=Cc2ccccc21`, the Potency result in the experiment with Papain (Carica papaya) was “inactive”. In experiment [3], the outcome is “inactive”. The Potency in experiment [1] was 20.9 µM (active); in experiment [2], 23.5 µM (active); in experiment [5] it was 0.0039 µM (active). The figures for the activity in experiment [4], in experiment [6] and in experiment [7] were 7.28%, -9.28% and 7.91%, respectively.
For `O=C1N(c2ccccc2)c2ccccc2C1(Cc1ccncc1)Cc1ccncc1`, the Potency result (with Papain (Carica papaya); in experiment [1]; in experiment [2]) was “inactive” in each case.
In the case of `CNCCCC12CCC(c3ccccc31)c1ccccc12`, the Potency result with Papain (Carica papaya) was “inactive”. In addition, the Potency was 21.1 µM (active) and 20.9 µM (active) in experiment [1]; 18.8 µM (active) and 20.9 µM (active) in experiment [2].
Regarding `CS(=O)(=O)Nc1ccc([N+](=O)[O-])cc1Oc1ccccc1`, the Potency result (in the experiment with Papain (Carica papaya); in [1]; in experiment [2]) was “inactive” throughout.
For `Clc1ccc2c(c1)C(N1CCNCC1)=Nc1ccccc1O2`, the Potency entry (with Papain (Carica papaya); in experiment [1]; in experiment [2]) was “inactive” throughout.
Turning to `NC(=O)OCC(COC(N)=O)c1ccccc1`, the Potency result (with Papain (Carica papaya); in experiment [1]; in experiment [2]) was “inactive” each time.
For the compound `CC(C(=O)O)c1cccc(C(=O)c2ccccc2)c1` (configuration not stated), in the experiment with Papain (Carica papaya), the Potency result is “inactive”.
`O=C(c1ccc(F)cc1)C1CCN(CCn2c(=O)[nH]c3ccccc3c2=O)CC1`: the Potency result (with Papain (Carica papaya); in experiment [1]; in [2]) was “inactive” throughout.
For the compound `O=C(c1ccc(OCCN2CCCCC2)cc1)c1c(-c2ccc(O)cc2)sc2cc(O)ccc12`, in the experiment with Papain (Carica papaya), the Potency entry was “inactive”. Also, the Potency was 21.1 µM (active) and 23.5 µM (active) and 20.6 µM (active) in experiment [1]; 13.3 µM (active) and 18.6 µM (active) and 18.4 µM (active) in experiment [2].
In the case of `O=C1Cc2cc(CCN3CCN(c4nsc5ccccc45)CC3)c(Cl)cc2N1`, the Potency with Papain (Carica papaya) is 3.55 µM (active); in [1], 15 µM (active); in experiment [2], 20.5 µM (active).
Turning to `CC12CC3CC(C)(C1)CC(N)(C3)C2`, the Potency entry (in the experiment with Papain (Carica papaya); in [1]) was “inactive” each time.
As to `Cn1cnc2c1c(=O)[nH]c(=O)n2C`, the Potency entry (in the experiment with Papain (Carica papaya); in experiment [1]; in experiment [2]) was “inactive” throughout.
With `CN1CCC(=C2c3ccccc3C=Cc3ccccc32)CC1`, the Potency entry with Papain (Carica papaya) is “inactive”. Besides, the Potency in experiment [1] is 23.5 µM (active); in [2], 18.6 µM (active).
For `N[C@@H](Cc1c[nH]c2ccc(O)cc12)C(=O)O` the same measures were “inactive”, “inactive” and “inactive”.
With `CN1CCN2c3ccccc3Cc3ccccc3C2C1` (configuration not stated), the Potency entry with Papain (Carica papaya) is “inactive”.
As for `CCOC(=O)c1ncn2c1CN(C)C(=O)c1cc(F)ccc1-2`, the Potency result (with Papain (Carica papaya); in [1]; in experiment [2]) was “inactive” in each case.
On to `COc1nc(C)nc(Cl)c1NC1=NCCN1`, for which the Potency entry (in the experiment with Papain (Carica papaya); in experiment [1]; in [2]) was “inactive” throughout.
On to `CCc1cccc2c3c([nH]c12)C(CC)(CC(=O)O)OCC3` (configuration not stated), for which the Potency result (in the experiment with Papain (Carica papaya); in [1]; in experiment [2]) was “inactive” in each case.
Regarding `COc1ccccc1OCCNCC(O)COc1cccc2[nH]c3ccccc3c12` (configuration not stated), the Potency result with Papain (Carica papaya) is “inactive”.
For the compound `CN1C(C(=O)Nc2ccccn2)=C(O)c2ccccc2S1(=O)=O`, the Potency entry (in the experiment with Papain (Carica papaya); in experiment [1]; in [2]) was “inactive” each time.
As to `CCCNCC(O)COc1ccccc1C(=O)CCc1ccccc1` (configuration not stated), the Potency result with Papain (Carica papaya) was “inactive”. Also, the Potency in [1] was 18.6 µM (active); in experiment [2] it was 15 µM (active) and 16.6 µM (active).
Consider `CN(C)CCOC(c1ccccc1)c1ccccc1`, for which the Potency entry (with Papain (Carica papaya); in experiment [1]; in [2]) was “inactive” in each case.
As for `CCC1(C)CC(=O)NC1=O` (configuration not stated), the Potency result (with Papain (Carica papaya); in experiment [1]; in experiment [2]) was “inactive” in each case. For the same compound, the outcome in [3] was “inactive”.
Turning to `CC#C[C@]1(O)CC[C@H]2[C@@H]3CCC4=CC(=O)CCC4=C3[C@@H](c3ccc(N(C)C)cc3)C[C@@]21C`, the Potency result with Papain (Carica papaya) was “inactive”. The Potency in [1] is 23.5 µM (active).
For `CC(C)C(=O)Nc1ccc([N+](=O)[O-])c(C(F)(F)F)c1`, in the experiment with Papain (Carica papaya), the Potency result was “inactive”.
For `CN(C)c1nc(N(C)C)nc(N(C)C)n1`, the Potency entry (in the experiment with Papain (Carica papaya); in experiment [1]; in experiment [2]) was “inactive” each time.
Turning to `Clc1ccc2nsnc2c1NC1=NCCN1`, the Potency result (in the experiment with Papain (Carica papaya); in [1]; in experiment [2]) was “inactive” throughout.
In the case of `NCCc1cnc[nH]1`, the Potency result (in the experiment with Papain (Carica papaya); in experiment [1]; in [2]) was “inactive” in each case.
`C[C@](N)(Cc1ccc(O)c(O)c1)C(=O)O`: the Potency entry (with Papain (Carica papaya); in experiment [1]; in [2]) was “inactive” throughout.
`CCOC(=O)C(C)(C)Oc1ccc(Cl)cc1`: the Potency result (in the experiment with Papain (Carica papaya); in [1]; in experiment [2]) was “inactive” in each case.
As for `CCC1(c2ccccc2)C(=O)NCNC1=O`, the Potency result (with Papain (Carica papaya); in [1]; in [2]) was “inactive” throughout.
Turning to `NC(CO)C(=O)NNCc1ccc(O)c(O)c1O` (configuration not stated), the Potency entry in the experiment with Papain (Carica papaya) is “inactive”. Also, the Potency in experiment [1] was 26.3 µM (active).
With `C[C@H]1c2cccc(O)c2C(O)=C2C(=O)[C@]3(O)C(O)=C(C(N)=O)C(=O)[C@@H](N(C)C)[C@@H]3[C@@H](O)[C@@H]21`, the Potency with Papain (Carica papaya) was 22.4 µM (active); in [1], 23.5 µM (active); in experiment [2] it was 9.34 µM (active); in experiment [9], 1.15 µM (active). In addition, the Potency entry in experiment [8] was “inactive”.
Regarding `Cc1cn([C@H]2C=C[C@@H](CO)O2)c(=O)[nH]c1=O`, the Potency result (with Papain (Carica papaya); in experiment [1]; in experiment [2]; in [8]) was “inactive” each time.
In the case of `O=C1c2c(O)ccc(O)c2C(=O)c2c(NCCNCCO)ccc(NCCNCCO)c21`, in the experiment with Papain (Carica papaya), the Potency result was “inactive”. For the same compound, the Potency in experiment [1] is 0.186 µM (active); in experiment [2], 0.132 µM (active); in [8], 12.6 µM (active).
